Experimental data as given in PubChem BioAssay.
Calls of active or inactive are those of the source. Unless noted, the rule behind the calls is not given here.

Experiments:
[1] = HepG2 liver cancer cell viability effects, profiling panel, resazurin fluorescence, 24 h, PK04 Diversity Set (AID 1172); conditions: higher = more signal; note: test concentration not given here
[2] = basal S. cerevisiae growth modulation, no modifier, primary screen, OD600, strain BY4716, 24 h, basal condition (AID 1173); conditions: OD600, 24 h, higher = more signal, called active from +8 up or from −8 down
[3] = MM1S myeloma cell viability, profiling panel, resazurin fluorescence, basal, 24 h, PK04 Diversity Set (AID 1174); conditions: higher = more signal, called active from +8 up or from −8 down;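 note: MM1S multiple myeloma cell line; test concentration not given here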
[4] = target: Dihydroorotate dehydrogenase (quinone), mitochondrial (Plasmodium falciparum (isolate 3D7)) (UniProt Q08210); assay: PfDHODH enzyme inhibitors, primary screen, biochemical, C-terminal His tag, absorbance 600 nm (AID 1175); conditions: DCIP absorbance 600 nm, higher = more signal, called active from +8 up or from −8 down;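 note: recombinant parasite enzyme with a five histidine tag at its C terminus; test concentration not given here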
[5] = P. aeruginosa biofilm formation inhibitors, primary screen, strain PAO1, LB-PBS medium, absorbance 600 nm (AID 1176); note: test concentration not given here; conditions: P. aeruginosa PAO1 growth/biofilm, A600, 12 h; higher = more signal
[6] = S. cerevisiae RM11-1a growth modifiers, primary screen, strain RM11-1a, OD600, basal, 24 h (AID 1177); conditions: OD600, 24 h, higher = more signal, called active from +8 up or from −8 down;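 note: cultures grown under basal conditions with no added stressor; test concentration not given here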
[7] = E. coli acrAB mutant growth effects, primary screen, E. coli filamentation inducers, strain DRC39, OD650, 24 h (AID 1178); conditions: higher = more signal, called active from +8 up or from −8 down;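 note: growth measured as culture turbidity by optical density at 650 nm; test concentration not given here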
[8] = E. coli acrAB mutant growth effects, primary screen, E. coli filamentation inducers, strain DRC39, OD650, 48 h (AID 1179);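 note: screen aims at cell division blockers that make cells filament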; conditions: E. coli DRC39 delta-acrAB growth, higher = more signal, called active from +8 up or from −8 down
[9] = RPMI8226 myeloma cell viability, profiling panel, resazurin fluorescence, basal, 24 h, PK04 Diversity Set (AID 1180); conditions: higher = more signal;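 note: RPMI8826 multiple myeloma cell line at 5000 cells per well; test concentration not given here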
[10] = target: E3 ubiquitin-protein ligase XIAP (Homo sapiens) (UniProt P98170); assay: XIAP binders, primary screen, biophysical, small-molecule microarray, fluorescence 635 nm (AID 1181); conditions: small-molecule microarray binding, higher = more signal;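 note: score merges 667 nm emission and signal to noise over triplicate slides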
Chain of E3 ubiquitin-protein ligase XIAP (Homo sapiens) (P98170 whole entry, looked up): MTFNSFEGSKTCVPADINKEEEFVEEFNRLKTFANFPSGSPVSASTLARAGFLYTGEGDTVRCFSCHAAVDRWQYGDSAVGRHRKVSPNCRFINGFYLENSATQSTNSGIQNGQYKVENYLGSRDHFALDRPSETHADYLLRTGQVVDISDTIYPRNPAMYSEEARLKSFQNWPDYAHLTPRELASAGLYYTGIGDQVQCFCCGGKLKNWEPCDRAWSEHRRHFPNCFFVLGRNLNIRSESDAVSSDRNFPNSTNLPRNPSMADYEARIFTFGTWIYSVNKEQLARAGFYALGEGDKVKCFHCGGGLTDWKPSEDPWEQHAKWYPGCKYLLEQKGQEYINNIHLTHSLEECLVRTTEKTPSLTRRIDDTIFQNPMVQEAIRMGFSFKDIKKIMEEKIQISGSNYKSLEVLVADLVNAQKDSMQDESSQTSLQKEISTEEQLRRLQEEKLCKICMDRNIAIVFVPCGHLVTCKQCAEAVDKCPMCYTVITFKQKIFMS

Chain of Dihydroorotate dehydrogenase (quinone), mitochondrial (Plasmodium falciparum (isolate 3D7)) (Q08210 whole entry, looked up): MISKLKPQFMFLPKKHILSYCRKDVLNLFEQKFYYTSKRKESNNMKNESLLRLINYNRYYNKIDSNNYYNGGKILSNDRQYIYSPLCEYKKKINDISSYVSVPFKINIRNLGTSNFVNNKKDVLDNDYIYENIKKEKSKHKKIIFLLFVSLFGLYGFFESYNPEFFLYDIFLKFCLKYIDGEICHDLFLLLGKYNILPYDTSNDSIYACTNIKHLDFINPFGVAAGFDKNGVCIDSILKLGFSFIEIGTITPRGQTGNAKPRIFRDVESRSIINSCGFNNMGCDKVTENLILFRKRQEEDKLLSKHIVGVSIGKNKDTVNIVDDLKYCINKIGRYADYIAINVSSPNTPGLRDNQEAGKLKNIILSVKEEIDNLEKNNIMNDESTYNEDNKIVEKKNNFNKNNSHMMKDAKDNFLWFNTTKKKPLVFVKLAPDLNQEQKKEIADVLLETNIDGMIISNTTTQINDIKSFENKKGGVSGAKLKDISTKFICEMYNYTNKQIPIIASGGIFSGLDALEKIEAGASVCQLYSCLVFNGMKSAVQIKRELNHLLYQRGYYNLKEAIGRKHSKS

Compound	z-score [1]	z-score [2]	z-score [3]	composite z-score [4]	z-score [5]	z-score [6]	z-score [7]	z-score [8]	z-score [9]	composite z-score [10]
CCOC(=O)C1=CC[C@@H](c2cc(Cl)ccc2Cl)N(S(=O)(=O)c2ccc(C)cc2)[C@H]1c1ccc(OC)cc1	0.292	2.05 (inactive)	-1.34 (inactive)	0.658 (inactive)	0.0767 (inactive)	2.28 (inactive)	-0.61 (inactive)	-1.03 (inactive)	-1.97	0.179
CC(C)C[C@@H]1NC(=O)[C@H]2C[C@@H](C(=O)NCCCCCC[N+](C)(C)C)[C@@H](c3cccc(OCCO)c3)N2C1=O	1.15	-0.703 (inactive)	0.288 (inactive)	-1.16 (inactive)	-0.819 (inactive)	-0.215 (inactive)	0.481 (inactive)	0.442 (inactive)	0.571	-0.188
Cc1ccc(S[C@]2(C(=O)NCc3ccccc3)CC(=O)N(C(C)C)[C@@H]2c2ccc(CO)cc2I)cc1	0.059	-1.93 (inactive)	-1.63 (inactive)	-0.335 (inactive)	-0.0807 (inactive)	-0.964 (inactive)	0.484 (inactive)	0.329 (inactive)	-2.35	-0.253
[N-]=[N+]=Nc1ccccc1[C@H]1OC(c2ccc(OCCCO)cc2)=N[C@@]1(CCS(=O)(=O)c1ccccc1)C(=O)N1CCCCC1	0.186	-0.0728 (inactive)	-1.63 (inactive)	-0.792 (inactive)	0.715 (inactive)	0.836 (inactive)	0.21 (inactive)	-0.714 (inactive)	-1.64	-0.0884
C=CC[C@@]1(C(=O)O)N=C(c2ccc(OCCCO)cc2)O[C@@H]1c1ccccc1	1.53	-1.07 (inactive)	0.753 (inactive)	0.977 (inactive)	-0.568 (inactive)	0.0596 (inactive)	-0.0277 (inactive)	1.2 (inactive)	1.4	0.559
CC(C)C(=C=CC[C@H](O)c1ccc(OCCO)cc1)C[C@H](O)c1cc(Cl)cc(Cl)c1O	0.918	-5.12 (inactive)	-1.31 (inactive)	-2.84 (inactive)	-0.21 (inactive)	-0.2 (inactive)	1.14 (inactive)	0.476 (inactive)	-0.576	0.0338
COC(=O)[C@@]1(Cc2ccc(OC)cc2)[C@H]2c3cc(C(=O)N(C)C)n(CCc4c[nH]c5ccc(O)cc45)c3C[C@H]2CN1C(=O)c1ccccc1	-0.855	1.29 (inactive)	-1.64 (inactive)	-0.568 (inactive)	0.15 (inactive)	0.599 (inactive)	-0.135 (inactive)	0.301 (inactive)	-2.36	0.201
C[C@H]1ON(c2ccc(C(=O)OC(C)(C)C)cc2)[C@@H](c2ccc(O)cc2)[C@@H]1C(=O)N1C(=O)OC[C@@H]1c1ccccc1	-0.319	-0.407 (inactive)	-0.263 (inactive)	0.314 (inactive)	0.294 (inactive)	0.759 (inactive)	-0.563 (inactive)	-0.148 (inactive)	-0.782	0.0029
COc1ccc([Si](C)(C)[C@H]2[C@H](CCn3cc([C@H](O)c4ccccc4)nn3)O[C@@]3(C(=O)N(Cc4cccc(N5C(=O)c6cccc7cccc5c67)c4)c4ccccc43)[C@@H]2C)cc1	-0.717	0.807 (inactive)	-1.98 (inactive)	0.0064 (inactive)	1.42 (inactive)	0.378 (inactive)	-0.0889 (inactive)	-0.216 (inactive)	-1.47	-0.0516
NCCCCCCNC(=O)[C@@H]1C[C@@H]2C(=O)N3CCC[C@H]3C(=O)N2[C@@H]1c1ccc(O)cc1	-0.0529	-0.547 (inactive)	-0.233 (inactive)	-1.18 (inactive)	-0.282 (inactive)	-0.407 (inactive)	-0.188 (inactive)	-0.196 (inactive)	-0.134	-0.209
C=C(COC)/C(=C/C[C@@H](OC(=O)c1ccncc1)c1ccc(OCCO)cc1)c1cnc2ccccc2c1	0.564	-1.17 (inactive)	0.354 (inactive)	-6.09 (inactive)	-0.0221 (inactive)	-0.0819 (inactive)	0.595 (inactive)	0.436 (inactive)	0.621	0.0566
COCCOC(=O)N1C(=O)[C@@]2(c3cc(C#CC4(O)CCCCCC4)ccc31)[C@H](C(N)=O)[C@H]1C(=O)O[C@H](c3ccccc3)[C@H](c3ccccc3)N1[C@@H]2c1ccc(O)cc1	0.061	-0.676 (inactive)	-0.907 (inactive)	-0.942 (inactive)	0.51 (inactive)	0.389 (inactive)	-0.0029 (inactive)	0.761 (inactive)	-1.73	-0.144
CN(C)CCCCNC(=O)[C@H]1C[C@H]2C(=O)N3CCC[C@H]3C(=O)N2[C@H]1c1ccc(O)cc1	0.769	-0.659 (inactive)	0.949 (inactive)	-0.884 (inactive)	1.99 (inactive)	-0.35 (inactive)	-0.476 (inactive)	-0.565 (inactive)	-0.536	-0.192
CCCCN1CC=CC23O[C@@H]4C=CCOC(=O)[C@@H]4[C@H]2C(=O)N(CCCO)[C@@H]3C1=O (stereo not given in full)	-1.09	-0.233 (inactive)	-0.788 (inactive)	-0.284 (inactive)	-0.193 (inactive)	0.164 (inactive)	-1.33 (inactive)	-1.28 (inactive)	-0.848	0.106
COc1ccc([Si](C)(C)[C@H]2[C@H](CCn3cc(CCO)nn3)O[C@@]3(C(=O)N(Cc4ccc(N5C(=O)c6cccc7cccc5c67)cc4)c4ccccc43)[C@@H]2C)cc1	-2.42	0.0502 (inactive)	-5.99 (inactive)	-1.14 (inactive)	0.519 (inactive)	1.66 (inactive)	0.528 (inactive)	0.251 (inactive)	-5.65	0.0636
COC(=O)C(CC#Cc1ccc2c(c1)[C@]1(C(=O)N2)[C@H](C(=O)O)[C@H]2C(=O)O[C@H](c3ccccc3)[C@H](c3ccccc3)N2[C@@H]1c1ccccc1OCCO)C(=O)OC	0.289	-0.307 (inactive)	0.0819 (inactive)	-18.9 (active)	2.07 (inactive)	2.55 (inactive)	0.698 (inactive)	0.202 (inactive)	-4.42	-0.0673
C=C(CCCC)C(=O)CC[C@@H](OC(=O)c1cccnc1)c1ccccc1OCCO	0.0748	-3.02 (inactive)	-1.22 (inactive)	-2.63 (inactive)	-0.153 (inactive)	0.231 (inactive)	0.604 (inactive)	0.448 (inactive)	-2.39	0.0325
CN(C)CCCCNC(=O)[C@H]1C[C@H]2C(=O)N[C@@H](CCCCN(C)C)C(=O)N2[C@H]1c1cccc(OCCO)c1	1.11	0.427 (inactive)	0.895 (inactive)	-0.493 (inactive)	-1.48 (inactive)	0.807 (inactive)	0.0233 (inactive)	-0.0221 (inactive)	0.45	-0.0559
O=C1C[C@]2(c3ccc([N+](=O)[O-])cc3)C(=O)N(Cc3ccccc3)c3cc(CO)ccc3[C@H]2N1CC12CC3CC(CC(C3)C1)C2	-0.566	-0.0685 (inactive)	-0.434 (inactive)	-3.36 (inactive)	0.848 (inactive)	-0.268 (inactive)	-0.22 (inactive)	0.0276 (inactive)	-0.717	-0.133
COC(=O)[C@H](Cc1ccccc1)N1CC(/C=C/C2CC2)=C[C@@H]1[C@@H](O)Cc1ccccc1	1.09	-2.65 (inactive)	-2.24 (inactive)	0.114 (inactive)	0.294 (inactive)	0.385 (inactive)	0.461 (inactive)	0.658 (inactive)	-0.277	-0.0414
CN(C)CCCNC(=O)[C@@H]1c2ccccc2C(=O)N(Cc2ccc(OC(F)(F)F)cc2)[C@H]1c1ccc(CO)cc1	-0.39	0.0639 (inactive)	0.983 (inactive)	0.853 (inactive)	0.407 (inactive)	1 (inactive)	0.897 (inactive)	-0.193 (inactive)	0.818	-0.117
C[N+](C)(C)CCCC[C@@H]1NC(=O)[C@@H]2C[C@H](C(=O)O)[C@H](c3ccc(O)cc3)N2C1=O	-1.16	0.824 (inactive)	0.18 (inactive)	-11.6 (active)	0.103 (inactive)	0.0252 (inactive)	0.233 (inactive)	0.596 (inactive)	-0.339	-0.199
COc1cc2c(cc1O)C(C)N(Cc1cc3c(cc1Br)OCO3)CC2 (stereo not given)	-0.587	-0.272 (inactive)	0.297 (inactive)	-9.46 (active)	-0.351 (inactive)	0.526 (inactive)	0.553 (inactive)	0.0553 (inactive)	0.538	-0.157
CCOC(=O)[C@@H]1[C@@H]2C(=O)N(CC)C(=O)[C@@H]2C[C@@H]1Sc1ccccc1	0.0632	-0.325 (inactive)	-0.33 (inactive)	0.917 (inactive)	0.257 (inactive)	0.866 (inactive)	-0.638 (inactive)	-0.894 (inactive)	-0.458	-0.127
COCCCNC(=O)[C@@]1(Sc2ccc(C)cc2)CC(=O)N(C2Cc3ccccc3C2)[C@@H]1c1ccc(CO)cc1I	-0.0076	-2.87 (inactive)	-2.79 (inactive)	-0.591 (inactive)	0.196 (inactive)	-0.429 (inactive)	-0.0635 (inactive)	0.0605 (inactive)	-2.31	0.108
COC(=O)c1c(CC[C@@H](CO)NC(=O)N[C@H](Cn2cc(-c3ccccc3C)nn2)C(C)C)oc(C(C)=O)c1C(=O)OC	-0.329	-0.723 (inactive)	0.173 (inactive)	-3.09 (inactive)	0.574 (inactive)	-0.489 (inactive)	0.173 (inactive)	-0.488 (inactive)	-0.371	0.211
